Experimental data reported in PubChem BioAssay (Tox21).
Inconclusive results are not listed. A number with no mark means an inactive call. Activity calls are given as the source filed them. The call rests on the fitted dose curve.

The compounds below were run against Muscarinic acetylcholine receptor M1 (Homo sapiens) (UniProt P11229) (assay: Cholinergic receptor muscarinic 1 (CHRM1) small molecule antagonists, cell-based qHTS assay (AID 1963588; further: nearly all actives have a fitted effect of over 40% in size)). Conditions: CHRM1-CHO antagonist mode, calcium flux fluorescence; series mostly up to 61.5 µM; activity, negative = inhibition: at the top concentration.
Sequence of Muscarinic acetylcholine receptor M1 (Homo sapiens) (P11229 whole entry, looked up): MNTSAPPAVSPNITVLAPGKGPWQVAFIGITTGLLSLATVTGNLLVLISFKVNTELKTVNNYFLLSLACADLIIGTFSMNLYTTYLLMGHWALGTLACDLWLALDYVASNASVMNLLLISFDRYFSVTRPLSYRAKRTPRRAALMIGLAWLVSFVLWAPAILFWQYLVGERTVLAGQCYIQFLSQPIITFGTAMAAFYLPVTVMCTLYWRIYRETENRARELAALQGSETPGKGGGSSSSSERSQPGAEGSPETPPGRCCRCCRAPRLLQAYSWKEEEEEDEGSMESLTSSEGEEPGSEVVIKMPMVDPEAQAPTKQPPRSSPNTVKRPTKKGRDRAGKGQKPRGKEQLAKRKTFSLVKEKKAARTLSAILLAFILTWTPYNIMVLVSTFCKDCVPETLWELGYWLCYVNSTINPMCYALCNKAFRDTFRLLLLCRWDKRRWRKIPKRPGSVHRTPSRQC
Text: National Center for Advancing Translational Sciences [NCATS]
Division of Preclinical Innovation [DPI]
U.S. Environmental Protection Agency [EPA]
National Institutes of Environmental Health Sciences [NIEHS]
National Toxicology Program [NTP]
U.S. Food and Drug Administration [FDA]
The CHRM1 is a muscarinic receptor. This receptor plays a crucial role in learning and memory processes and has long been identified as a promising therapeutic target for the improvement of cognitive decline in Alzheimer's disease (AD). The CHRM1-CHO cell line stably expressing human muscarinic acetylcholine receptor M1 (CHRM1) can be used for screening agonists and antagonists of interactions between CHRM1 and its ligands. The CHRM1-CHO Calcium Flux Assay is a homogeneous fluorescence-based assay for detecting the intracellular calcium level using FDSS kinetic plate reader system.
Tox21 Assay Protocol Summary:
CHRM1-CHO cells were dispensed at 1000 cells/3uL/well in 1536-well black-clear bottom plates using a Multidrop Dispenser. After the assay plates were incubated at a 37 C/5% CO2 incubator for 18 h, 3 uL of Dye Loading Buffer was transferred to the assay plate by a Flying Reagent Dispenser. The assay plates were incubated at 37 C for 1h. For antagonist mode, 23 nL of compounds dissolved in DMSO, positive controls or DMSO only was transferred to the assay plate by a pin tool. After 5 min incubation at room temperature, 1.5 uL of acetylcholine at 50nM was added to each well. The fluorescence intensity in the plates was measured using FDSS 7000EX kinetic plate reader for 3 min at 1 sec intervals. Each test compound was measured at 15 concentrations in three independent runs.
On the % scale 0 is the no-effect control and ±100 the full control effect; potency means the concentration at half of the fitted maximal effect.

Row | Structure (SMILES) | activity, negative = inhibition | Potency
1 | O=C(O)C(F)(F)C(F)(F)C(F)(F)C(F)(F)C(F)(F)F | 3.34% | 
2 | O=[N+]([O-])c1ccccc1CCl | 10.2% | 
3 | COP(=O)(OC)O/C(=C/Cl)c1cc(Cl)c(Cl)cc1Cl | -4.21% | 
4 | CCC(OC(C)=O)C(CC(C)NC)(c1ccccc1)c1ccccc1 (stereo not given) | -10.5% | 
5 | Cc1ccccc1OP(=O)(Oc1ccccc1C)Oc1ccccc1C | -10.4% | 
6 | O=C(O)CC(Cl)C(=O)O (stereo not given) | -11.2% | 
7 | O=[N+]([O-])[O-].[Tl+] | 8.95% | 
8 | COC(=O)c1cc(Oc2ccc(Cl)cc2Cl)ccc1[N+](=O)[O-] |  | 37.5 nM (active)
9 | CCOc1nc(C(Cl)(Cl)Cl)ns1 | 1.04% | 
10 | O=C1c2ccccc2C(=O)C1C(=O)C(c1ccccc1)c1ccccc1 | 16.3% [at 28.3 µM] | 
11 | O=S(=O)(C(Cl)(Cl)Cl)C(Cl)(Cl)Cl | -3.62% | 
12 | CC(C)(C)NC[C@H](O)c1ccc(O)cc1Cl | 13.7% [at 28.3 µM] | 
13 | C=CCOC(=O)C(C)(C)OC(=O)c1cc(-n2c(=O)cc(C(F)(F)F)n(C)c2=O)ccc1Cl | -2.77% | 
14 | C#C[C@]1(O)C=C[C@H]2[C@@H]3CCC4=CC(=O)CC[C@@H]4[C@H]3CC[C@@]21CC | 1.64% [at 28.3 µM] | 
15 | N#CC(C#N)=C(C#N)C#N | 3.12% | 
16 | C[N+]1(CCC(C(N)=O)(c2ccccc2)c2ccccc2)CCCCC1 | -52.6% [at 28.3 µM] | 
17 | C[C@@H](Oc1ccc(Cl)cc1Cl)C(=O)O | 3.47% | 
18 | O=[Se]=O | -7.8% [at 28.3 µM] | 
19 | Nc1cc(Cl)ccc1O | 2.98% | 
20 | CCOc1cc(OP(=S)(OC)OC)nc(CC)n1 | -0.613% | 

Row | Structure (SMILES) | activity, negative = inhibition | Potency
21 | CN(C)CCN(C)C | -5.01% | 
22 | ClC(Cl)=C(Cl)Cl | -4.28% | 
23 | O=C(O)COc1nc(Cl)c(Cl)cc1Cl | 5.83% | 
24 | COP(=O)(OC)O/C(=C\Cl)c1cc(Cl)c(Cl)cc1Cl | -12.4% | 
25 | ClC1=C(Cl)[C@]2(Cl)[C@@H]3[C@@H](Cl)[C@H]4O[C@H]4[C@@H]3C1(Cl)C2(Cl)Cl | -12.3% | 
26 | CCC(COC(=O)c1cc(OC)c(OC)c(OC)c1)(c1ccccc1)N(C)C (stereo not given) | -11.3% [at 28.3 µM] | 
27 | CC(CCc1ccccc1)NC(C)C(O)c1ccc(O)cc1 (stereo not given) | -13.2% [at 28.3 µM] | 
28 | Clc1ccc(Oc2ccccc2)cc1 | 7.72% | 
29 | C=C(C)CN(CC)c1c([N+](=O)[O-])cc(C(F)(F)F)cc1[N+](=O)[O-] | -20.1% | 
30 | Clc1cccc(N2CCNCC2)c1 | 2.55% [at 28.3 µM] | 
31 | S=C(SSC(=S)N1CCCCC1)N1CCCCC1 | 7.13% [at 28.3 µM] | 
32 | CCC(C)(c1ccc(O)cc1)c1ccc(O)cc1 | -7.1% | 
33 | N#CN=C1SCCN1Cc1ccc(Cl)nc1 | 37.9% | 
34 | ClCCCN1CCN(c2cccc(Cl)c2)CC1 | 17.1% [at 28.3 µM] | 
35 | Clc1ccc(-c2ccc(Cl)c(Cl)c2Cl)c(Cl)c1Cl | -6.9% | 
36 | O=C(Nc1ccc(F)cc1F)c1cccnc1Oc1cccc(C(F)(F)F)c1 | 4.77% | 
37 | C[C@]12C=CC(=O)C=C1CC[C@@H]1[C@@H]2CC[C@@]2(C)[C@H]1CC[C@]2(C)O | -14.8% [at 28.3 µM] | 
38 | CCOP(=S)(OCC)SCS(=O)(=O)C(C)(C)C | -17.3% | 
39 | [CH3][Hg][Cl] | -14.7% | 
40 | CC(=O)[O-].CC(=O)[O-].CC(=O)[O-].[Cr+3] | -9.77% | 
